Sampled rows, rich in hits. Any-hit rate of the full collection: about 2.4%.
aSyn rescue: inhibitors of alpha-synuclein toxicity in yeast; 370,000 compounds, 0.14% hits; Yeast expressing alpha-synuclein, growth rescue, BacTiter-Glo, 24 h; AID 652106; Potency, µM (doses to about 46.1 µM), for inactives: at the highest dose growth rescue (activation), most hits filed as activators; note: % of control where 0% means no effect; nearly all actives have a fitted effect of over 65% in size
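Rescue of yeast growth: cells expressing toxic alpha-synuclein, induced in galactose at OD600 0.02, incubated with compound 24 h at 30 C. ATP luminescence quantified growth; inhibitors of toxicity appear as activators.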
Mito fusion yeast: mitochondrial division inhibition or fusion activation | S. cerevisiae fusion-defective mutant growth rescue, CellTiterGlo 48 h | 320,000 compounds, 0.23% hits | AID 485298 | Potency, µM (series often up to 46.1 µM), for inactives: at the highest dose growth rescue (activation), usual class: activators; note: % of control where 0% means no effect; nearly all actives have a fitted effect of over 45% in size
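Growth-rescue viability read-out: after 48 h at the non-permissive 37C in glycerol/ethanol YPEG, yeast mitochondrial fusion mutants are measured by CellTiterGlo luminescence; compounds (23 nl pinned per well) restoring growth score as division inhibitors or fusion activators.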
FUS yeast rescue: suppressors of FUS proteinopathy in yeast. S. cerevisiae FUS-expressing, growth rescue, OD600, 24 h. 390,000 compounds, 0.24% hits. Potency, µM (doses to about 76.6 µM), hits mostly activators. AID 1347120;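 note: plate controls were DMSO vehicle for no effect and reference control for full effect; nearly all actives have a fitted effect of over 55% in size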
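Compound concentration series was pinned onto galactose-induced FUS-expressing yeast seeded at OD 0.005. Plates sat 24hr at 30C; absorbance at 600 nm gave growth. DMSO served as background control.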
TDP-43 yeast inh: TDP-43 toxicity inhibition in yeast; TDP-43 expressing yeast growth rescue, BacTiter-Glo, 24 h; Potency, µM (series often up to 46.1 µM), for inactives: top-dose growth rescue (activation), hits mostly activators; 410,000 compounds, 1.8% hits; note: % of control where 0% means no effect; nearly all actives have a fitted effect of over 50% in size
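Luminescence from BacTiter-Glo reports growth of TDP-43-expressing yeast after 24 hr at 30 deg C with compound. Cells were raffinose-pregrown to mid-log, then seeded in galactose medium at OD600=0.02.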
Abeta yeast res: restores growth of yeast expressing A-beta42 peptide. 410,000 compounds, 0.063% hits. yeast expressing A-beta42, growth rescue, OD600, 48 h; response scale: 0% DMSO, 100% iron-clioquinol control. AID 1347071. Potency, µM (doses to about 46.1 µM), most hits filed as activators; note: nearly all actives have a fitted effect of over 55% in size
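Growth rescue measured by 600 nm absorbance after 48 h yeast culture at 30 C with compound. Values normalized between DMSO and an equimolar ferric chloride plus clioquinol control.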
A-T KAP1 phos: candidate therapy for ataxia-telangiectasia. F2112 A-T fibroblasts, KAP-1 phosphorylation AlphaLISA; neocarzinostatin DNA damage 30 min before lysis. Potency, µM (highest dose often 57.5 µM), for inactives: at the highest dose activation, actives largely listed as activators. 320,000 compounds, 0.19% hits. AID 485349; note: % of control where 0% means no effect; nearly all actives have a fitted effect of over 45% in size
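ATM-like activity read as KAP-1 phosphorylation via AlphaLISA donor/acceptor antibody pairs after lysis and 6 hr at 25C. Cells were ATM-null patient fibroblasts (F2112, hTERT), dosed 60 min, then exposed to the DSB inducer NCS for 30 min.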
* hit, by the source's call; i = inactive; ? = inconclusive; . = not tested or not shown; [ ] = remark or other dose. Calls come from the whole dose curve; as a rule, active = well fitted curve in the direction sought with a large enough effect; inconclusive = small, poorly fitted or top-dose-only effect, or another doubt; inactive = no such curve, though single readings can be large; an effect the other way counts as inactive or inconclusive. Potency is the fitted concentration of half-maximal effect.

SMILES | aSyn rescue | Mito fusion yeast | FUS yeast rescue | TDP-43 yeast inh | Abeta yeast res | A-T KAP1 phos
S=C1SCN(Cc2ccco2)CN1Cc1ccco1 | -20% | 5% | i | ? | i | -4%
CC(=O)c1cccc(NC(=O)C2Cc3c(-c4ccc(Cl)cc4)ccnc3O2)c1 (stereo not drawn) | ? | . | 40µM* | ? | i | .
CCOc1cc(/C=C2/C(=O)ON=C2C)ccc1O | 4% | -14% | i | 18µM* | ? | 0%
CCC(=O)Nc1sc2c(c1C#N)CC(C)(CC)OC2 (stereo not drawn) | . | 2% | i | 11µM* | i | 1%
Cc1c(NC(=O)c2ccc(Br)o2)cccc1-c1nc2ccccc2o1 | . | . | i | 17% | i | .
O=C1CC(c2cccc(Cl)c2)c2cc3c(cc2N1)CCC3 (stereo not drawn) | 4µM* | 23% | i | -1% | i | -1%
CCOc1ccc(NC(=O)Cn2c(=O)n(CCC(=O)NCCc3ccccc3)c(=O)c3ccccc32)cc1 | . | . | i | 7% | i | .
CC(=O)N(Cc1cccnc1)c1nc2c(C)cccc2s1 | . | . | i | ? | i | .
CC1CCCN(S(=O)(=O)c2ccc(S(=O)(=O)NC(C)c3cccs3)cc2)C1 (stereo not drawn) | 11% | 1% | 32µM* | -12% | i | 9%
COc1ccc(Cn2cc(CN3[C@H](CC(C)C)COc4cc(Br)ccc4S3(=O)=O)nn2)cc1 | . | . | i | . | . | .
Cc1ccc2cc3cc(C(=O)N(C)c4ccccc4C)oc3nc2c1 | . | . | i | 23% | i | .
CC1CC(C)CN(C(=O)C(NS(=O)(=O)c2ccc(Br)s2)c2ccccc2)C1 (stereo not drawn) | -2% | ? | i | 14µM* | i | 9%
O=C(Nc1nnc(-c2cccnc2)s1)c1cnc2ccccc2c1 | . | . | i | . | . | .
CC(=O)N1CCN(CC(=O)Nc2ccccc2Sc2ccc(Cl)cc2)CC1 | 14% | 9% | . | -25% | i | -1%
Cc1ccc2ccc3cc(C(=O)Nc4ccc(C)c(F)c4)nc3c2[nH]1 | -24% | . | i | 4µM* | i | .
CCCCNC(=O)C1(C)CCCCN1C(=O)c1ccc2c(c1)C(C)(C)CCC2(C)C (stereo not drawn) | 6% | . | i | 20µM* | i | .
Cc1ccc(-n2c(SCC(=O)Nc3ccc(Oc4ccccc4)cc3)nnc2-c2ccco2)cc1 | . | . | i | . | . | .
Cc1c(Cl)cccc1-n1c(CCC(=O)O)ccc1-c1cccs1 | . | . | ? | ? | i | .
O=C(NCCc1ccc(Cl)cc1)c1ccc(Cn2c(=O)c3cccn3c3cccnc32)cc1 | . | . | i | ? | i | .
CCCCCOc1c(Cl)cc(C(=O)N(Cc2ccc(C)o2)C2CCS(=O)(=O)C2)cc1Cl (stereo not drawn) | . | . | 35µM* | 5% | i | .
O=C(Nc1ccc(NC(=O)c2cccs2)cc1)c1ccc2c(c1)OCCO2 | ? | -1% | i | -1% | i | -1%
Cc1ccccc1S(=O)(=O)NC(=O)C1(C)CCN1C(=O)c1ccccc1CCc1ccccc1 (stereo not drawn) | -9% | . | ? | 35µM* | i | .
CCCCC1Cc2[nH][nH]c(=O)c2C(c2ccc(Cl)cc2)O1 (stereo not drawn) | -5% | . | ? | 11µM* | i | .
COc1ccc(S(=O)(=O)N2CCN(Cc3nc4ccc(C)cc4o3)CC2)cc1 | . | . | i | 18µM* | i | .
CCCCOC(=O)c1cccc(NC(=O)c2cc3ccccc3o2)c1 | . | . | i | ? | i | .
COc1ccccc1C1CC(c2ccc(Br)cc2)=NN1C(=O)c1cccnc1 (stereo not drawn) | 7% | 16µM* | i | ? | i | .
CC[C@@H]1/C(=C/c2ccccc2)N2C(=O)C[C@@H](c3ccccc3)N=C2N1Cc1ccc(OC)cc1OC | . | . | i | . | . | .

Screening data (PubChem BioAssay)
